# How the values were obtained:
# Assay in all cases: yeast three-hybrid, YBZ-1, SC-Leu-His + 0.5 mM 3-AT, 4 days
# Settings in all cases: tags: N-Gal4 AD-HA kept; label: inside an RPR1-promoter hybrid RNA with tandem MS2 sites; ssRNA
# PUM1 PUF domain R1-YRR = PUM1 PUF domain R1-YRR (Homo sapiens, UniProt Q14671 828-1176, S863Y;Q867R)
# How it was run: (§1)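 Each repeat of the Pumilio-1 PUF domain was randomized at its three base-contacting residues, and these libraries were co-expressed from a centromeric plasmid with matching RNA elements in strain YBZ-1. After four days on SC-Leu (input) or SC-Leu-His + 0.5 mM 3-AT (selection), the repeat regions were PCR-amplified and Illumina-sequenced. The interaction score compares variant frequency between input and selection as a log change, computed in log2 with a pseudocount of 1 for absent variants.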
# PUM1 PUF domain R5-LYG = PUM1 PUF domain R5-LYG (Homo sapiens, UniProt Q14671 828-1176, C1007L;R1008Y;Q1011G)
# How it was run: as §1
# PUM1 PUF domain R5-KHL = PUM1 PUF domain R5-KHL (Homo sapiens, UniProt Q14671 828-1176, C1007K;R1008H;Q1011L)
# How it was run: as §1
# PUM1 PUF domain R2-KLQ = PUM1 PUF domain R2-KLQ (Homo sapiens, UniProt Q14671 828-1176, N899K;Y900L)
# How it was run: as §1
# PUM1 PUF domain R1-KVS = PUM1 PUF domain R1-KVS (Homo sapiens, UniProt Q14671 828-1176, S863K;R864V;Q867S)
# How it was run: as §1
# PUM1 PUF domain R1-KWE = PUM1 PUF domain R1-KWE (Homo sapiens, UniProt Q14671 828-1176, S863K;R864W;Q867E)
# How it was run: as §1
# PUM1 PUF domain R3-LFT = PUM1 PUF domain R3-LFT (Homo sapiens, UniProt Q14671 828-1176, C935L;R936F;Q939T)
# How it was run: as §1
# PUM1 PUF domain R3-IFV = PUM1 PUF domain R3-IFV (Homo sapiens, UniProt Q14671 828-1176, C935I;R936F;Q939V)
# How it was run: as §1
# PUM1 PUF domain R3-DHV = PUM1 PUF domain R3-DHV (Homo sapiens, UniProt Q14671 828-1176, C935D;R936H;Q939V)
# How it was run: as §1
# PUM1 PUF domain R7-RSR = PUM1 PUF domain R7-RSR (Homo sapiens, UniProt Q14671 828-1176, S1079R;N1080S;E1083R)
# How it was run: as §1
# PUM1 PUF domain R6-LWV = molecular target: T1, PUM1 PUF domain R6-LWV (Homo sapiens, UniProt Q14671 828-1176, N1043L;Y1044W;Q1047V)
# T1 sequence: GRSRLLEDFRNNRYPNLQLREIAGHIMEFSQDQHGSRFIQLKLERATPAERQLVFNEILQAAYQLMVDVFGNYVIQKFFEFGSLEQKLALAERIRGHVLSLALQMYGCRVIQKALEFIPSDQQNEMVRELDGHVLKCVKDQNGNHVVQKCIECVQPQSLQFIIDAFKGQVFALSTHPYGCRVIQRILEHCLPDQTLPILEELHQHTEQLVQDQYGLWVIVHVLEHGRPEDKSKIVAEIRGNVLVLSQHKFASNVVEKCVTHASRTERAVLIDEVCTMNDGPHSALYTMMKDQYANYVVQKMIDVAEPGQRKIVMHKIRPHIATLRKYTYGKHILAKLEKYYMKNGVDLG
# How it was run: as §1
# Chain of PUM1 PUF domain R1-YRR (Q14671 828-1176 S863Y/Q867R): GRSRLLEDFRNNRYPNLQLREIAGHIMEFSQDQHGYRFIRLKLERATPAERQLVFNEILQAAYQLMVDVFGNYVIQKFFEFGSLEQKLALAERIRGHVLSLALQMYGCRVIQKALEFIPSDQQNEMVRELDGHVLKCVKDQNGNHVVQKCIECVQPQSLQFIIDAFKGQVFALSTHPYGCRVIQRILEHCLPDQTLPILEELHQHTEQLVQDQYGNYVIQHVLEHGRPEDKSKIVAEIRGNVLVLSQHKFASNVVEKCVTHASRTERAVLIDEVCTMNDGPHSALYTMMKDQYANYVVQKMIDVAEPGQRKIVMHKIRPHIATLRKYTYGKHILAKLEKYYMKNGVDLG
sequence,measurement,setting,value
GGCUAGAACUAGUGGAUCCCCCGGCGCCCGGCGGCUCGAGCCCGGGUAAGUGUAAAUGGUCUGCAUGCCGCCGGGCGCCAUGCCUGCAGGUCGACUCUAGAAAACAUG,binding signal,PUM1 PUF domain R1-YRR,4.42 log2 enrichment (interaction score)
GGCUAGAACUAGUGGAUCCCCCGGCGCCCGGCGGCUCGAGCCCGGGUAAGUGUUAAUAGUCUGCAUGCCGCCGGGCGCCAUGCCUGCAGGUCGACUCUAGAAAACAUG,binding signal,PUM1 PUF domain R5-LYG,2.42 log2 enrichment (interaction score)
same,binding signal,PUM1 PUF domain R5-KHL,5.83 log2 enrichment (interaction score)
GGCUAGAACUAGUGGAUCCCCCGGCGCCCGGCGGCUCGAGCCCGGGUAAGUGUAAAGAGUCUGCAUGCCGCCGGGCGCCAUGCCUGCAGGUCGACUCUAGAAAACAUG,binding signal,PUM1 PUF domain R2-KLQ,3.21 log2 enrichment (interaction score)
GGCUAGAACUAGUGGAUCCCCCGGCGCCCGGCGGCUCGAGCCCGGGUAAGUGUAAAUCGUCUGCAUGCCGCCGGGCGCCAUGCCUGCAGGUCGACUCUAGAAAACAUG,binding signal,PUM1 PUF domain R1-KVS,5.01 log2 enrichment (interaction score)
same,binding signal,PUM1 PUF domain R1-KWE,4.74 log2 enrichment (interaction score)
same,binding signal,PUM1 PUF domain R1-YRR,7.93 log2 enrichment (interaction score)
GGCUAGAACUAGUGGAUCCCCCGGCGCCCGGCGGCUCGAGCCCGGGUAAGUGUAAGUAGUCUGCAUGCCGCCGGGCGCCAUGCCUGCAGGUCGACUCUAGAAAACAUG,binding signal,PUM1 PUF domain R3-LFT,6.89 log2 enrichment (interaction score)
same,binding signal,PUM1 PUF domain R3-IFV,3.32 log2 enrichment (interaction score)
same,binding signal,PUM1 PUF domain R3-DHV,1.77 log2 enrichment (interaction score)
GGCUAGAACUAGUGGAUCCCCCGGCGCCCGGCGGCUCGAGCCCGGGUAAGUUUAAAUAGUCUGCAUGCCGCCGGGCGCCAUGCCUGCAGGUCGACUCUAGAAAACAUG,binding signal,PUM1 PUF domain R7-RSR,4.84 log2 enrichment (interaction score)
GGCUAGAACUAGUGGAUCCCCCGGCGCCCGGCGGCUCGAGCCCGGGUAAGUGAAAAUAGUCUGCAUGCCGCCGGGCGCCAUGCCUGCAGGUCGACUCUAGAAAACAUG,binding signal,PUM1 PUF domain R6-LWV,2.8 log2 enrichment (interaction score)

# — PMC8384837, “Expanding the binding specificity for RNA recognition by a PUF domain”
